Experimental data taken from the antibiotic and cytotoxicity screens of Wong et al. (2023).
About 3,300 (8.5%) of roughly 39,000 compounds were called active. For the sample, actives were picked, then their nearest neighbours and some compounds at random.

Each compound was assayed on HepG2 (assay: cytotoxicity call (relative viability < 0.9)). Settings: 10 µM.

Q: How did the cytotoxicity call turn out when COc1ccc2c3c([nH]c2c1)[C@@H](CO)N(C[C@]13CCN(CC1)Cc1ccccc1)C(=O)CN1CCOCC1 was run?
A: inactive

Q: With C[C@H](CO)N1C[C@H](C)[C@@H](CN(C)Cc2ccccc2)Oc2c(NC(=O)CCCCCC(=O)Nc3ccccc3N)cccc2C1=O as the compound, how does the cytotoxicity call read?
A: inactive

Q: For Cc1ccc(S(=O)(=O)Nc2ccc3c(c2)C(=O)N([C@H](C)CO)C[C@H](C)[C@@H](CN(C)CC2CCCCC2)OCCCC[C@H](C)O3)cc1, which cytotoxicity call is on record?
A: inactive

Q: Which cytotoxicity call does the source give for O=C(C[C@@H]1CC[C@H]2[C@@H](COC[C@@H](O)CN2S(=O)(=O)c2ccc(Cl)cc2)O1)N[C@H]1CCN(Cc2ccccc2)C1 here?
A: inactive

Q: How did the cytotoxicity call turn out when C[C@H](CO)N1C[C@H](C)[C@H](CN(C)C(=O)Nc2ccccc2)OCCCC[C@H](C)Oc2ccc(NC(=O)Nc3ccc(C(F)(F)F)cc3)cc2C1=O was run?
A: inactive

Q: With COc1ccc(NC(=O)O[C@H]2[C@H](OC(=O)Nc3ccccc3-c3ccccc3)[C@H](OC(=O)Nc3ccccc3-c3ccccc3)[C@@H](OC)O[C@@H]2COC(=O)NCCCCCC(=O)NO)cc1 as the compound, how does the cytotoxicity call read?
A: inactive

Q: With C[C@@H]1CN([C@H](C)CO)C(=O)c2cc(NC(=O)C3CCCCC3)ccc2O[C@@H]1CN(C)Cc1ccc(Oc2ccccc2)cc1 as the compound, how does the cytotoxicity call read?
A: active

Q: For C[C@H](CO)N1C[C@H](C)[C@H](CN(C)Cc2ccc(Oc3ccccc3)cc2)Oc2c(NC(=O)Nc3ccccc3)cccc2C1=O, which cytotoxicity call is on record?
A: inactive

Q: For Nc1ccc(Cl)nn1, which cytotoxicity call is on record?
A: inactive

Q: Which cytotoxicity call does the source give for C[C@H]1CN([C@@H](C)CO)C(=O)CCCn2cc(nn2)CO[C@H]1CN(C)Cc1ccc2c(c1)OCCN2C here?
A: inactive

Q: With Cc1cc(C(=O)Nc2cccc3c2O[C@@H](CN(C)C(=O)NC2CCCCC2)[C@H](C)CN([C@H](C)CO)C3=O)n(C)n1 as the compound, how does the cytotoxicity call read?
A: inactive

Q: With O/N=C/c1ccccc1C(F)(F)F as the compound, how does the cytotoxicity call read?
A: active

Q: Which cytotoxicity call does the source give for C[C@@H]1CN([C@H](C)CO)C(=O)Cc2cc(NC(=O)Nc3ccc(F)cc3)ccc2O[C@@H]1CN(C)CC1CCCCC1 here?
A: active

Q: For C[C@@H]1CCCCO[C@@H](CN(C)Cc2ccc(C(=O)Nc3ccccc3N)cc2)[C@H](C)CN([C@H](C)CO)C(=O)c2cc(N(C)C)ccc2O1, which cytotoxicity call is on record?
A: active

Q: With C[C@@H]1CN([C@@H](C)CO)C(=O)c2cc(NS(=O)(=O)c3ccc(F)cc3)ccc2O[C@@H]1CN(C)Cc1ccncc1 as the compound, how does the cytotoxicity call read?
A: inactive

Q: For Nc1cc(N)nc(SCCC(=O)O)n1, which cytotoxicity call is on record?
A: inactive

Q: With C[C@H]1CN([C@@H](C)CO)C(=O)c2cc(NC(=O)Nc3ccc(C(F)(F)F)cc3)ccc2O[C@@H]1CN(C)C(=O)NC1CCCCC1 as the compound, how does the cytotoxicity call read?
A: inactive

Q: O.OCC1OC(OC2C(CO)OC(O)C(O)C2O)C(O)C(O)C1O (stereo not given) was tested. Which cytotoxicity call did it give?
A: active

Q: For C[C@H]1CN([C@@H](C)CO)C(=O)c2cccc(NC(=O)c3cnccn3)c2O[C@H]1CN(C)Cc1ccccc1, which cytotoxicity call is on record?
A: inactive

Q: For C[C@@H]1CN([C@@H](C)CO)C(=O)c2cc(NC(=O)Nc3ccccc3)ccc2O[C@@H](C)CCCCO[C@@H]1CN(C)CC1CCCCC1, which cytotoxicity call is on record?
A: active

Q: O=C(C[C@H]1C[C@@H]2c3cc(NC(=O)c4ccc5c(c4)OCO5)ccc3O[C@@H]2[C@H](CO)O1)NCc1cccnc1 was tested. Which cytotoxicity call did it give?
A: inactive

Q: C[C@H](CO)N1C[C@H](C)[C@@H](CN(C)Cc2ccc(C(=O)Nc3ccccc3N)cc2)Oc2c(NS(=O)(=O)c3ccc(Cl)cc3)cccc2C1=O was tested. Which cytotoxicity call did it give?
A: inactive

Q: With C[C@@H]1CCCCO[C@@H](CN(C)C(=O)NC2CCCCC2)[C@H](C)CN([C@H](C)CO)C(=O)c2cc(NC(=O)Nc3cccc4ccccc34)ccc2O1 as the compound, how does the cytotoxicity call read?
A: inactive

Q: Which cytotoxicity call does the source give for C[C@@H]1CCCCO[C@H](CN(C)Cc2ccccc2)[C@@H](C)CN([C@H](C)CO)C(=O)c2cc(NC(=O)c3ccncc3)ccc2O1 here?
A: inactive

Q: Which cytotoxicity call does the source give for CCCCNC(=O)N1C[C@@H]2[C@H](CN)[C@@H]2C1 here?
A: inactive

Q: Cc1nc(-c2ccccc2)cs1 was tested. Which cytotoxicity call did it give?
A: inactive

Q: How did the cytotoxicity call turn out when O=C(C[C@@H]1C[C@H]2c3cc(NS(=O)(=O)c4ccc(F)cc4)ccc3O[C@H]2[C@H](CO)O1)NCc1ccccc1 was run?
A: inactive

Q: For CC(C)NC(=O)N(C)C[C@H]1Oc2ccc(NC(=O)CCC(F)(F)F)cc2CC(=O)N([C@@H](C)CO)C[C@@H]1C, which cytotoxicity call is on record?
A: active

Q: C[C@@H]1CCCCO[C@@H](CN(C)Cc2ccc(C(=O)Nc3ccccc3N)cc2)[C@@H](C)CN([C@H](C)CO)C(=O)c2cc(NC(=O)Cc3ccccc3)ccc2O1 was tested. Which cytotoxicity call did it give?
A: inactive

Q: For Clc1ccc(CON=C(Cn2ccnc2)c2ccc(Cl)cc2Cl)c(Cl)c1.O=[N+]([O-])O, which cytotoxicity call is on record?
A: inactive

Q: Which cytotoxicity call does the source give for NC1CCCCC1N.O=C1[O][Pt][O]C1=O (stereo not given) here?
A: active

Q: How did the cytotoxicity call turn out when CCn1c(N)nc2c1c(=O)[nH]c(=O)n2C was run?
A: inactive

Q: With C[C@@H]1CN([C@@H](C)CO)C(=O)c2cc(NS(C)(=O)=O)ccc2O[C@@H](C)CCCCO[C@H]1CN(C)CC1CC1 as the compound, how does the cytotoxicity call read?
A: inactive

Q: Which cytotoxicity call does the source give for O=C(COc1ccccc1)N1CCNC1=O here?
A: inactive

Q: For C[C@H]1CCCCO[C@H](CN(C)Cc2ccc(Cl)c(Cl)c2)[C@@H](C)CN([C@@H](C)CO)C(=O)c2cc(NC(=O)CCC(F)(F)F)ccc2O1, which cytotoxicity call is on record?
A: inactive

Q: With Cc1ccc(S(=O)(=O)Nc2ccc3c(c2)C(=O)N([C@@H](C)CO)C[C@H](C)[C@H](CN(C)Cc2ccc(Oc4ccccc4)cc2)O3)cc1 as the compound, how does the cytotoxicity call read?
A: inactive

Q: Which cytotoxicity call does the source give for Cc1cccc(/C=C2\CS/C(=C\c3cccc(C)c3)C2=O)c1 here?
A: inactive

Q: For C[C@]12C[C@@H]3C[C@](C)(C1)C[C@@](N)(C3)C2, which cytotoxicity call is on record?
A: inactive

Q: Which cytotoxicity call does the source give for CCS(=O)(=O)Nc1ccc2c(c1)C(=O)N(C)[C@@H]1CC[C@H](CC(=O)N[C@H]3CCN(Cc4ccccc4)C3)O[C@H]1CO2 here?
A: inactive

Q: How did the cytotoxicity call turn out when C[C@@H]1CN([C@H](C)CO)C(=O)Cc2cc(NC(=O)Nc3ccc(F)cc3)ccc2O[C@@H]1CN(C)Cc1ccc(C(F)(F)F)cc1 was run?
A: active

Q: With Cc1ccc(S(=O)(=O)N(C)C[C@@H]2OCCCC[C@@H](C)Oc3ccc(NS(=O)(=O)c4ccc(F)cc4)cc3C(=O)N([C@@H](C)CO)C[C@@H]2C)cc1 as the compound, how does the cytotoxicity call read?
A: inactive

Q: For COc1ccc2c(c1OC)C(=O)OC2C1c2c(cc3c(c2OC)OCO3)CCN1C.Cl (stereo not given), which cytotoxicity call is on record?
A: active

Q: C[C@@H]1CCCCO[C@@H](CN(C)Cc2ccc(Cl)c(Cl)c2)[C@@H](C)CN([C@H](C)CO)C(=O)c2cc(NC(=O)CCC(F)(F)F)ccc2O1 was tested. Which cytotoxicity call did it give?
A: inactive

Q: For Cc1noc(C)c1S(=O)(=O)Nc1ccc2c(c1)C(=O)N([C@H](C)CO)C[C@H](C)[C@@H](CN(C)Cc1ccccc1)O2, which cytotoxicity call is on record?
A: inactive

Q: CN1C(=O)c2cc(NC(=O)c3ccc(C(F)(F)F)cc3)ccc2OC[C@@H]2O[C@H](CC(=O)NC3Cc4ccccc4C3)CC[C@H]21 was tested. Which cytotoxicity call did it give?
A: inactive

Q: C[C@H]1CN([C@@H](C)CO)C(=O)Cc2cc(NS(=O)(=O)c3cn(C)cn3)ccc2O[C@@H]1CN(C)Cc1ccccc1 was tested. Which cytotoxicity call did it give?
A: inactive

Q: With CC1=C(CCC(=O)O)c2cc3[nH]c(cc4nc(cc5[nH]c(cc1n2)c(C)c5C(C)O)C(C)=C4C(C)O)c(C)c3CCC(=O)O (stereo not given) as the compound, how does the cytotoxicity call read?
A: active

Q: CC(C)NC(=O)N(C)C[C@H]1Oc2ccc(NC(=O)C3CCCCC3)cc2CC(=O)N([C@H](C)CO)C[C@@H]1C was tested. Which cytotoxicity call did it give?
A: active

Q: How did the cytotoxicity call turn out when C[C@H]1CN([C@@H](C)CO)C(=O)c2cccc(NS(=O)(=O)c3cn(C)cn3)c2O[C@H]1CN(C)Cc1ccc2c(c1)OCO2 was run?
A: inactive

Q: For C[C@@H]1CN([C@H](C)CO)C(=O)c2cc(NC(=O)Cc3ccccc3)ccc2O[C@H]1CN(C)S(=O)(=O)c1cccs1, which cytotoxicity call is on record?
A: inactive
